Laboratory results as given in PubChem BioAssay (NCATS).
Results filed as inconclusive are left out. Activity calls are given as the source filed them. Calls come from the whole dose curve; as a rule, active = well fitted inhibition curve with a large enough effect; inconclusive = small, poorly fitted or top-dose-only effect; inactive = flat fitted curve, though single readings scatter.

target: Voltage-gated inwardly rectifying potassium channel KCNH2 (Homo sapiens) (UniProt Q12809); experiment: qHTS Assay for Small Molecule Inhibitors of the Human hERG Channel Activity (AID 588834); conditions: U2OS BacMam hERG, FluxOR thallium flux fluorescence; series mostly up to 46.1 µM; activity change, negative = inhibition: at the top concentration;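 note: lower thallium flux fluorescence means stronger hERG block; nearly all actives have a fitted effect of over 50% in size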; for activity change, negative = inhibition: top concentration of the series differs between compounds
Outline: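 Measured: FluxOR fluorescence after thallium stimulation in U2OS cells transduced with hERG by baculovirus. Compounds pre-incubated around 10 min; medium Opti-MEM with 2% FCS. AC50 from Hill equation.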
% is set by controls: 0 for no effect and ±100 for the full control effect; potency is the fitted concentration of half-maximal effect.

Voltage-gated inwardly rectifying potassium channel KCNH2 (Homo sapiens), sequence (Q12809 whole entry, looked up): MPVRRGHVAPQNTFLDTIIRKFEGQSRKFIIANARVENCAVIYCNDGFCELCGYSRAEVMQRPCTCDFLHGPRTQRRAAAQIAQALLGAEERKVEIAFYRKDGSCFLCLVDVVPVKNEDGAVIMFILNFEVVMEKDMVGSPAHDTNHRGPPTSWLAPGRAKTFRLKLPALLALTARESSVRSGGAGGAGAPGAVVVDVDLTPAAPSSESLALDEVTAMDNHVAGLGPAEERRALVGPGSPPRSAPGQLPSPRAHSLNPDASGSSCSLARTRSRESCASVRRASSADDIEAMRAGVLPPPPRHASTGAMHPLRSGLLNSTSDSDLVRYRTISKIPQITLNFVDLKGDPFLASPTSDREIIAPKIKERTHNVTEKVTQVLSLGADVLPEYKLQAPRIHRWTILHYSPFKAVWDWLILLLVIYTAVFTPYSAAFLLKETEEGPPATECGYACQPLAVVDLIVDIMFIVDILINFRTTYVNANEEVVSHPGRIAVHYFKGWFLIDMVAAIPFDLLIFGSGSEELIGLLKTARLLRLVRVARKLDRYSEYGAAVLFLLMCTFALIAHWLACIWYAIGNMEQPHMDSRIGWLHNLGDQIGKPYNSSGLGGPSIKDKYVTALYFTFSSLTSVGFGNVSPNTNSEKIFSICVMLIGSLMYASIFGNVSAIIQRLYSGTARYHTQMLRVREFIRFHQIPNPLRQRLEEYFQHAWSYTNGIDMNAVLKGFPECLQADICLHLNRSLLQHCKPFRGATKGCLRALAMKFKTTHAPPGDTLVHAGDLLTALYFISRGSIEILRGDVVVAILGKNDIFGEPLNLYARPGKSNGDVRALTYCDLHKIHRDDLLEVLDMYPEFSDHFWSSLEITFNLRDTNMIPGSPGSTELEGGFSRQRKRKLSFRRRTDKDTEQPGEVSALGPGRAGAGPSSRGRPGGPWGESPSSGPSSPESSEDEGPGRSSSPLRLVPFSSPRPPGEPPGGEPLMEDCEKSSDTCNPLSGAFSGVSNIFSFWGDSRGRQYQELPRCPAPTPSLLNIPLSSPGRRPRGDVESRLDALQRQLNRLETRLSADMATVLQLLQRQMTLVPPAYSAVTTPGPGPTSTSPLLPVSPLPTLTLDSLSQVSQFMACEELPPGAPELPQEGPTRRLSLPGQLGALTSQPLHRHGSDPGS

| Compound | activity change, negative = inhibition | Potency |
| --- | --- | --- |
| O=c1[nH]c(=O)n([C@H]2C[C@H](O)[C@@H](CO)O2)cc1C(F)(F)F | 6% (inactive) | – |
| N[C@@H](CCC(=O)N[C@@H](CS)C(=O)NCC(=O)O)C(=O)O | -1.99% (inactive) | – |
| C[C@]12C=CC(=O)C=C1CC[C@@H]1[C@@H]2[C@@H](O)C[C@@]2(C)[C@H]1CC[C@]2(O)C(=O)CO | -0.49% (inactive) | – |
| C[C@H](CCC(=O)O)[C@H]1CC[C@H]2[C@@H]3C(=O)C[C@@H]4CC(=O)CC[C@]4(C)[C@H]3CC(=O)[C@]12C | 15.5% (inactive) | – |
| CCC(NC(C)C)C(O)c1ccc(O)c(O)c1 (centres undefined) | 30.8% (inactive) | – |
| CCN(CCCCOC(=O)c1ccc(OC)c(OC)c1)C(C)Cc1ccc(OC)cc1 (centres undefined) | – | 2.24 µM (active) |
| CN1CCCC(CC2c3ccccc3Sc3ccccc32)C1 (centres undefined) | – | 4.47 µM (active) |
| CC(=O)[C@H]1CC[C@H]2[C@@H]3C[C@H](C)C4=CC(=O)CC[C@]4(C)[C@H]3[C@@H](O)C[C@]12C | -19.7% [at 20.6 µM] (inactive) | – |
| CC1=C(C(=O)O)N2C(=O)[C@@H](NC(=O)[C@H](N)c3ccc(O)cc3)[C@H]2SC1 | 5.53% [at 20.6 µM] (inactive) | – |
| CC[C@@H](CO)NCCN[C@@H](CC)CO | 22.1% [at 20.6 µM] (inactive) | – |
| CC1(C)O[C@@H]2C[C@H]3[C@@H]4C[C@H](F)C5=CC(=O)CC[C@]5(C)[C@H]4[C@@H](O)C[C@]3(C)[C@]2(C(=O)CO)O1 | -7.69% [at 20.6 µM] (inactive) | – |
| C[C@]12CCC(=O)C=C1[C@@H]1C[C@@H]1[C@H]1[C@@H]3[C@@H]4C[C@@H]4[C@@]4(CCC(=O)O4)[C@@]3(C)CC[C@@H]12 | -1.76% (inactive) | – |
| C[C@]12CC[C@H]3[C@@H](CCC4=CC(=O)CC[C@@]43C)[C@@H]1CC[C@@H]2C(=O)CO | -0.156% [at 20.6 µM] (inactive) | – |
| C=C1C[C@H]2[C@@H]3C=C(C)C4=CC(=O)CC[C@]4(C)[C@H]3CC[C@]2(C)[C@@]1(OC(C)=O)C(C)=O | 4.08% (inactive) | – |
| CC1(C)O[C@@H]2[C@@H](CO[C@@]3(COS(N)(=O)=O)OC(C)(C)O[C@@H]23)O1 | -13.9% (inactive) | – |
| CC1=C(C(=O)OC(C)C)C(c2cccc([N+](=O)[O-])c2)C(C(=O)OC2CN(C(c3ccccc3)c3ccccc3)C2)=C(N)N1 (centres undefined) | -27.2% (inactive) | – |
| CCCC1O[C@@H]2C[C@H]3[C@@H]4CCC5=CC(=O)C=C[C@]5(C)[C@H]4[C@@H](O)C[C@]3(C)[C@]2(C(=O)CO)O1 (some centres undefined) | 5.29% (inactive) | – |
| CN(C/C=C/c1ccccc1)Cc1cccc2ccccc12 | – | 10 µM (active) |
| COc1cccc(OC)c1C(=O)N[C@@H]1C(=O)N2[C@@H]1SC(C)(C)[C@@H]2C(=O)O | -3.09% (inactive) | – |
| CC(=O)O[C@]1(C(C)=O)CC[C@H]2[C@@H]3C[C@H](C)C4=CC(=O)CC[C@]4(C)[C@H]3CC[C@@]21C | – | inactive |

| Compound | activity change, negative = inhibition | Potency |
| --- | --- | --- |
| C/C=C/c1ccc(OC)cc1 | -8.76% (inactive) | – |
| COc1cc(/C=C/C(=O)O[C@H]2CC[C@]34C[C@]35CC[C@]3(C)[C@@H]([C@H](C)CCC=C(C)C)CC[C@@]3(C)[C@@H]5CC[C@H]4C2(C)C)ccc1O | 6.22% (inactive) | – |
| OC[C@@H](O)[C@@H](O[C@@H]1O[C@H](CO)[C@H](O)[C@H](O)[C@H]1O)[C@H](O)[C@@H](O)CO | 4.93% (inactive) | – |
| C[C@@H]1C[C@H]2[C@@H]3C[C@H](F)C4=CC(=O)C(Cl)=C[C@]4(C)[C@@]3(F)[C@@H](O)C[C@]2(C)[C@@]1(O)C(=O)CO | -3.03% (inactive) | – |
| OC[C@H]1O[C@@H](n2cnc3c(=S)nc[nH]c32)[C@H](O)[C@@H]1O | 4.82% (inactive) | – |
| CC(=O)CC(c1ccc([N+](=O)[O-])cc1)c1c(O)c2ccccc2oc1=O (centres undefined) | -4.98% [at 20.6 µM] (inactive) | – |
| Nc1nc2ncc(CNc3ccc(C(=O)N[C@@H](CCC(=O)O)C(=O)O)cc3)nc2c(=O)[nH]1 | 24.3% (inactive) | – |
| NC[C@H]1O[C@H](O[C@H]2[C@H](O[C@@H]3O[C@H](CO)[C@@H](O)[C@H]3O)C(O)[C@H](N)C[C@@H]2N)[C@H](N)[C@@H](O)[C@@H]1O (some centres undefined) | -0.771% [at 20.6 µM] (inactive) | – |
| CCCC(=O)Nc1ccc(OCC(O)CNC(C)C)c(C(C)=O)c1 (centres undefined) | -7.96% [at 20.6 µM] (inactive) | – |
| CC1(C)O[C@@H]2C[C@H]3[C@@H]4C[C@H](F)C5=CC(=O)C=C[C@]5(C)[C@H]4[C@@H](O)C[C@]3(C)[C@]2(C(=O)CO)O1 | -3.53% [at 20.6 µM] (inactive) | – |
| C#C[C@]1(O)CC[C@H]2[C@@H]3CCC4=CC(=O)CC[C@@H]4[C@H]3CC[C@@]21C | 3.72% (inactive) | – |
| CC(=O)OCC(=O)[C@@]12OC(C)(C)O[C@@H]1C[C@H]1[C@@H]3C[C@H](F)C4=CC(=O)C=C[C@]4(C)[C@@]3(F)[C@@H](O)C[C@@]12C | -4.35% [at 20.6 µM] (inactive) | – |
| Cc1cc(N)c2cc(NC(=O)Nc3ccc4nc(C)cc(N)c4c3)ccc2n1 | 23.9% (inactive) | – |
| CCN(CC)CCOc1ccc(C(O)(Cc2ccc(Cl)cc2)c2ccc(C)cc2)cc1 (centres undefined) | – | 3.98 µM (active) |
| CCCC(=O)O[C@]1(C(=O)CO)CC[C@H]2[C@@H]3CCC4=CC(=O)CC[C@]4(C)[C@H]3[C@@H](O)C[C@@]21C | -1.67% (inactive) | – |
| CC(=O)OCC(=O)[C@@]1(O)[C@H](C)C[C@H]2[C@@H]3CCC4=CC(=O)C=C[C@]4(C)[C@@]3(F)[C@@H](O)C[C@@]21C | -5.59% [at 20.6 µM] (inactive) | – |
| CCOC(=O)[C@H](CCc1ccccc1)N[C@@H](C)C(=O)N1Cc2ccccc2C[C@H]1C(=O)O | 1.08% (inactive) | – |
| CC(=O)OCC(=O)[C@@]12N=C(C)O[C@@H]1C[C@H]1[C@@H]3CCC4=CC(=O)C=C[C@]4(C)[C@H]3[C@@H](O)C[C@@]12C | 20.1% (inactive) | – |
| C[C@]12CC[C@@H]3c4ccc(O)cc4CC[C@H]3[C@@H]1C[C@@H](O)[C@@H]2O | -0.14% (inactive) | – |
